The results in this text go back to the supplement of paper PMC6555819.

One assay concerns RARb homodimer (NR concentration 270 nM). The assay can be described thus: PBM binding z-score (relative to random genomic background probes); higher = stronger binding; sequences stand for … in GC…GCGATTGACAGCGTAGAATGAAGG
The gist of the method:
(§1)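 Ligand-free nuclear receptor dimers were bound for 1 h to custom Agilent 4×180K protein-binding microarrays. Detection used antibodies against each partner (one per run). Binding z-scores rest on regression-normalized fluorescence, with random background probes as the reference.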
Turning to GCTAGCAGGCCATTTGGGTAACTCAATGACGGGC, the PBM binding z-score was -0.555.

For TCATATAGGTAAATGTTAGGTGAAAGTCCGATCT, the PBM binding z-score amounted to 0.881.

Sequence ATCTCTAGGTAACCGAGTTCAGTGAATGCCGAAC showed a PBM binding z-score of 1.31.

Consider TCAGACAGGTGAATGTAACTCAGGTACGCAGTCG, for which the PBM binding z-score is 0.305.

In the case of AGAATTAGGTTATTAAGATCAGGGAATTGCGGTC, the PBM binding z-score came to 0.844.

With TCTCGGAGCACACGAAAGGTCAGAGCTCGACATC, the PBM binding z-score is 4.06.

The sequence TCATATGGGTAAATGCTAGGTGAAAGTCCGATCT showed a PBM binding z-score of 0.561.

Consider ATATGTAGGTTAAGGGTGATTCAGGTTGGTTCGC, for which the PBM binding z-score worked out at 1.8.

Regarding TGAATGAGGTTATAAGATTAGGGAACGTTGCAAA, the PBM binding z-score came out at 0.24.

TCTGTTAGGTCAGTTGGTCAGCTAACGAGCTGCC had a PBM binding z-score of 3.01.

GCTAGCGGGCCATTTGGGTCACTCAATGACGGGC: the PBM binding z-score is 1.54.

As for CAAACTAGGTCACCAAAGGTCAAAGTCGAATGAC, the PBM binding z-score turned out to be 5.94.

On to TTACCAAGGTGAAAGGTAGTTGATGCACGCCTTG, for which the PBM binding z-score came out at 0.674.

For the sequence TCGAGTAGGTGACCAATGGGGCATTCAGCTTTCT, the PBM binding z-score came to 0.62.

Sequence CTTACTGGGCCACGAAAGGTCATTGATTCAGTGA returned a PBM binding z-score of 4.85.

Consider ATATGTAGGTTAGCTTGGGTCATTCAGACTAGGC, for which the PBM binding z-score came to 2.7.

The sequence CCTTACGGGTCAAGGTGATAGCACGGGTGGTACG yielded a PBM binding z-score of 3.13.

GCTTGTAGATCAAGGTTCAGAAAGACTAAGCTAA: the PBM binding z-score is 0.239.

In turn, TCACCAAGGTGAAGGTCGTTGATCCCTCTGTAGA came in with a PBM binding z-score of 1.71.

For TAGCCTAGGTCATGGGACAGTATACCACGCGAAC, the PBM binding z-score turned out to be 3.25.

In turn, CCTTGCAGGCCAATCTGGGTCACTCAAGGCTTGA had a PBM binding z-score of 2.28.

Sequence TATACAGGGTCAAAGGCCAGGGTACGAATGTCGA had a PBM binding z-score of 3.71.

In the case of CAAACTAGGTCACCGGAAGGTCAAAGACCGCATG, the PBM binding z-score is 5.49.

For the sequence CATACAGGGTCAGCTAGACCAGAGTAGGGACGGC, the PBM binding z-score was 2.81.

The sequence TCTAGTTGGTCACAGAGGTCACACACGACGGGTA came in with a PBM binding z-score of 4.61.

The sequence CCTAATGGGCCAAAGGTCATTGATTCCAATGCTC showed a PBM binding z-score of 4.39.

With TAGCCTAGGTCATTGGGCCAGGATAGTACGCATC, the PBM binding z-score came out at 2.8.

Regarding TCTAGCAGGCCAGAGGCTCACTCAAGAGGTACGG, the PBM binding z-score was -0.995.

The sequence AGATGTAGGTTACATCCGGGTCATTCAGGCTATG registered a PBM binding z-score of 2.87.

As to GCTATTAGTTGAAAGGGCAGCCGAATGATTCTCG, the PBM binding z-score amounted to 1.51.

In the case of TAGCCTAGGTCATTTAGGGGCCAGTATAGAAAGC, the PBM binding z-score stood at 3.12.

Sequence CCAGACAGGTGAAGGGTAACTCAGTCTGGTACGC came in with a PBM binding z-score of 0.722.

In turn, ATCGAAAGGTCGTGAGGCGAGTATACAGAAAGGC registered a PBM binding z-score of 2.55.

CGTGCAAGGTCATAGGAGGTCAGTGAAGACAGAT: the PBM binding z-score is 5.38.

As to TCATATAGGTAAAGGTGTAAGTCGAACGATATGA, the PBM binding z-score is -0.352.

Turning to TCTTTTAGATCAATAGAGGTTAAGAAAGTGCGCT, the PBM binding z-score stood at 1.25.

In the case of ATCTCTAGGTAAAGATAGTCCAGTGAATGCAAAT, the PBM binding z-score was -0.17.

The sequence TCAAGTAGGTTAGTCGGGGCATTCAGCCAACATA registered a PBM binding z-score of 0.846.

For the sequence ATATGTAGGTTAAGGGTCAGTCAGGTTGGTTCGC, the PBM binding z-score was determined as 3.81.

For the sequence CCTTACGGGTCACTCCAGGATATAGCATCGGAGT, the PBM binding z-score amounted to 2.33.

Another assay relates to RARg:RXRa (NR concentration 270 nM, RXRa partner concentration 90 nM). The description is as above. The gist of the method:
as §1
GCTAGCAGGCCATTTGGGTAACTCAATGACGGGC came in with a PBM binding z-score of -0.388.

TCATATAGGTAAATGTTAGGTGAAAGTCCGATCT returned a PBM binding z-score of 0.623.

Sequence ATCTCTAGGTAACCGAGTTCAGTGAATGCCGAAC showed a PBM binding z-score of 0.6.

The sequence TCAGACAGGTGAATGTAACTCAGGTACGCAGTCG came in with a PBM binding z-score of 0.399.

For AGAATTAGGTTATTAAGATCAGGGAATTGCGGTC, the PBM binding z-score was determined as 0.403.

Regarding TCTCGGAGCACACGAAAGGTCAGAGCTCGACATC, the PBM binding z-score is 3.96.

TCATATGGGTAAATGCTAGGTGAAAGTCCGATCT: the PBM binding z-score worked out at 0.294.

ATATGTAGGTTAAGGGTGATTCAGGTTGGTTCGC: the PBM binding z-score is 1.14.

Turning to TGAATGAGGTTATAAGATTAGGGAACGTTGCAAA, the PBM binding z-score was 1.43.

For TCTGTTAGGTCAGTTGGTCAGCTAACGAGCTGCC, the PBM binding z-score came to 3.01.

Regarding GCTAGCGGGCCATTTGGGTCACTCAATGACGGGC, the PBM binding z-score amounted to 0.986.

Consider CAAACTAGGTCACCAAAGGTCAAAGTCGAATGAC, for which the PBM binding z-score is 7.87.

Sequence TTACCAAGGTGAAAGGTAGTTGATGCACGCCTTG showed a PBM binding z-score of 1.1.

The sequence TCGAGTAGGTGACCAATGGGGCATTCAGCTTTCT returned a PBM binding z-score of 0.353.

Sequence CTTACTGGGCCACGAAAGGTCATTGATTCAGTGA had a PBM binding z-score of 5.14.

In turn, ATATGTAGGTTAGCTTGGGTCATTCAGACTAGGC registered a PBM binding z-score of 2.07.

CCTTACGGGTCAAGGTGATAGCACGGGTGGTACG gave a PBM binding z-score of 4.81.

The sequence GCTTGTAGATCAAGGTTCAGAAAGACTAAGCTAA showed a PBM binding z-score of 0.226.

TCACCAAGGTGAAGGTCGTTGATCCCTCTGTAGA showed a PBM binding z-score of 1.55.

Take TAGCCTAGGTCATGGGACAGTATACCACGCGAAC: the PBM binding z-score came to 4.44.

Take CCTTGCAGGCCAATCTGGGTCACTCAAGGCTTGA: the PBM binding z-score turned out to be 1.15.

Regarding TATACAGGGTCAAAGGCCAGGGTACGAATGTCGA, the PBM binding z-score is 5.77.

Consider CAAACTAGGTCACCGGAAGGTCAAAGACCGCATG, for which the PBM binding z-score amounted to 8.28.

Regarding CATACAGGGTCAGCTAGACCAGAGTAGGGACGGC, the PBM binding z-score came to 4.53.

The sequence TCTAGTTGGTCACAGAGGTCACACACGACGGGTA registered a PBM binding z-score of 5.8.

CCTAATGGGCCAAAGGTCATTGATTCCAATGCTC came in with a PBM binding z-score of 5.84.

Consider TAGCCTAGGTCATTGGGCCAGGATAGTACGCATC, for which the PBM binding z-score was determined as 3.79.

Take TCTAGCAGGCCAGAGGCTCACTCAAGAGGTACGG: the PBM binding z-score is -0.48.

In the case of AGATGTAGGTTACATCCGGGTCATTCAGGCTATG, the PBM binding z-score was 3.6.

With GCTATTAGTTGAAAGGGCAGCCGAATGATTCTCG, the PBM binding z-score came out at 0.552.

As to TAGCCTAGGTCATTTAGGGGCCAGTATAGAAAGC, the PBM binding z-score was found to be 5.9.

CCAGACAGGTGAAGGGTAACTCAGTCTGGTACGC had a PBM binding z-score of 0.492.

For ATCGAAAGGTCGTGAGGCGAGTATACAGAAAGGC, the PBM binding z-score was 4.39.

With CGTGCAAGGTCATAGGAGGTCAGTGAAGACAGAT, the PBM binding z-score came out at 7.04.

The sequence TCATATAGGTAAAGGTGTAAGTCGAACGATATGA showed a PBM binding z-score of 0.365.

As to TCTTTTAGATCAATAGAGGTTAAGAAAGTGCGCT, the PBM binding z-score is 1.22.

Turning to ATCTCTAGGTAAAGATAGTCCAGTGAATGCAAAT, the PBM binding z-score is 0.22.

Sequence TCAAGTAGGTTAGTCGGGGCATTCAGCCAACATA had a PBM binding z-score of 0.431.

Sequence ATATGTAGGTTAAGGGTCAGTCAGGTTGGTTCGC showed a PBM binding z-score of 4.01.

On to CCTTACGGGTCACTCCAGGATATAGCATCGGAGT, for which the PBM binding z-score was 4.02.
